Among all 360,000 compounds or so, about 2,600 (0.72%) were called active.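 The calls were made as follows: active = inhibition of the luminescence signal of 40% or more relative to plate controls, in a single-dose primary screen at 18.75 µM; inactive = the rest.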 Only a selection was taken, and actives are over-represented in it overall.
Experiment: blockers of HIF-2a driven luciferase – luminescence, 786-0 RCC cells, primary screen (AID 624352)
Details: 786-0 RCC cells HIF-2a reporter, overnight, at 18.8 µM, active compounds read high

| SMILES | inhibition |
| --- | --- |
| COc1cc(OC)cc(C2(C#N)CCN(C)CC2)c1 | 13.2% (inactive) |
| CCOC(=O)[C@]12Cc3cc(OC)ccc3[C@H]1N(C(C)C)C(=O)c1ccccc12 | 24.5% (inactive) |
| Cc1nc2ccccn2c1P(=S)(N1CCCCC1)N1CCCCC1 | 18.1% (inactive) |
| COC(=O)C[C@H]1CC[C@H]2NC[C@@H](O)COC[C@@H]2O1 | 10.3% (inactive) |
| COc1ccc(CCn2c(O)c(C=NCCCn3ccnc3)c(=O)[nH]c2=O)cc1OC | 11.2% (inactive) |
| CC(=CCOc1ccc2ccc(=O)oc2c1)C1=CC(=O)C(C)(C)O1 | 65.2% (active) |
| Cc1ccc(C(C)C)c(OCC(=O)N2CCN(CC(=O)N3CCOCC3)CC2)c1 | -3.94% (inactive) |
| CC1([N+](=O)[O-])COP(=O)(Nc2ccc(F)cc2)OC1 (stereo not given) | 17.4% (inactive) |
| Cc1ccc(P(=S)(c2ccc(C)o2)N2CCOCC2)o1 | -0.609% (inactive) |
| CC(C)c1c(CN(C)C(C)Cc2ccccc2)n(C)n(-c2ccccc2)c1=O (stereo not given) | 17.5% (inactive) |
| COC(=O)C1=C(c2cc3ccccc3s2)C[C@@H]2CC[C@H]1N2C(=O)NC(C)C | 6.19% (inactive) |
| CCC(C)(O)C(=O)OC1C(=O)OC2CC3C(C)=CC(=O)C(O)C3(C)C3C4(O)OCC23C1C(C)C4O (stereo not given) | 66.3% (active) |
| CC(=O)OC1C2(CC3N4C(=O)C5(CO)SSC4(CC31O)C(=O)N5C)OC(C)C(C)(C)C2=O (stereo not given) | 91.3% (active) |
| Cc1nc2nc(C)c(CCC(=O)N3CCC4(CC3)OCCO4)c(C)n2n1 | -0.723% (inactive) |
| O=c1c2ccccc2nc(CBr)n1-c1ccc(Cl)cc1 | -7.93% (inactive) |
| C[C@]12CC[C@H](O)CC1=C([N+](=O)[O-])CC1C2CC[C@@]2(C)C1CC[C@@H]2O (stereo not given in full) | -4.21% (inactive) |
| C[C@]12CC[C@H](O)C[C@H]1CC[C@@H]1C2CC[C@]2(C)[C@@H](C3=CC(=O)OC3)[C@@H](O)C[C@]12O (stereo not given in full) | 33.4% (inactive) |
| CC(Cc1cccs1)NCc1ccc(Cl)cc1 (stereo not given) | -5.05% (inactive) |

| SMILES | inhibition |
| --- | --- |
| NC(=O)Nc1cccc(C(F)(F)F)c1 | 1.29% (inactive) |
| COc1ccc(Br)cc1CNCCc1cccc(Cl)c1 | 7.99% (inactive) |
| Cc1nn(-c2ccccc2)c(C)c1NC(=O)COC(=O)Cc1ccccc1 | 8.24% (inactive) |
| CCCCCCCCCCCCn1ccc(=N)cc1 | 51.2% (active) |
| CC=C(C)C(=O)OC1CCN2CC=C(COC(=O)C(O)(C(C)OC)C(C)(C)O)C12 (stereo not given) | 3.51% (inactive) |
| Cc1cccc(-n2c(O)c(/C=N/N3CCOCC3)c(=O)[nH]c2=S)c1 | 19.1% (inactive) |
| CC[C@H]1CC2CN3CCc4c([nH]c5ccccc45)C(C(=O)OC)(C2)C13 (stereo not given in full) | 20.3% (inactive) |
| CCOC(=O)[C@]12Cc3ccccc3[C@H]1N(C1CCCCC1)C(=O)c1cc(OC)ccc12 | 81.9% (active) |
| O=P(OC1=CCCCC1)(c1ccccc1)c1ccccc1 | 12.4% (inactive) |
| CCOC(=O)C1CN(C)CCC1=O (stereo not given) | 12.2% (inactive) |
| CN1CCN(Cc2ccccc2C(F)(F)F)CC1 | 9.38% (inactive) |
| O=C1NC(=O)C(Cc2ccccc2)C(=O)N1 | 0.735% (inactive) |
| O=c1[nH]c(=O)n(-c2ccc(F)cc2)c(O)c1C=NCCN1CCCCC1 | 24.6% (inactive) |
| COC1C(O)C(C)OC(OC2CCC3(C=O)C(CCC4C3CCC3(C)C(C5=CC(=O)OC5)CCC43O)C2)C1O (stereo not given) | 82.4% (active) |
| c1ccc2sc(C3CCCNC3)nc2c1 (stereo not given) | -94.5% (inactive) |
| CN(C)CC1Oc2ccccc2OC1(O)c1ccccc1 (stereo not given) | 55.3% (active) |
| COC(=O)CN(CCCl)P1(=O)OCCCN1CCCl (stereo not given) | 6.36% (inactive) |
